In PubChem BioAssay AID1159580 (chemical genetic matrix, 2015):
Values joined by “and” are separate entries in the source; they are usually repeats but may differ in a detail not shown here. Identical values can stand only once. Out of some 5,500 compounds screened, about 2,000 (36%) were called active. Another 18% or so got no clear call; they are omitted. Cut-off read from the data, not from the text of the source: active = normalized growth mostly below about 0.91 (no sharp cut-off); inconclusive = no clear call, values can overlap the other calls; inactive = mostly above about 0.92. Some of the results follow.

Assay: chemical genetic growth profiling, strain panel (AID 1159580);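 note: tested at 20 µM; growth read once vehicle control cultures reached saturation at 30 °C; 1 = growth at the plate median or of vehicle wells; lower values mean less growth of the strain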
Conditions: S. cerevisiae deletion strains, growth OD

Measured: normalized growth

CCn1nc(C(=O)O)c(=O)c2cc3c(cc21)OCO3
inactive: locus YAL013W, strain DEP1, active compounds read low 1.01 | locus YAL021C, strain ccr4, active compounds read low 1 | locus YAL026C, strain drs2, active compounds read low 0.999 | locus YAL030W, strain snc1, active compounds read low 1.01 | locus YAL040C, strain CLN3, active compounds read low 0.955 | locus YBL061C, strain skt5, active compounds read low 1.02 | locus YBR009C, strain hhf1, active compounds read low 0.989 | locus YBR021W, strain FUR4, active compounds read low 1.03 | locus YBR023C, strain chs3, active compounds read low 1.03 | locus YBR171W, strain sec66, active compounds read low 1 | locus YBR229C, strain ROT2, active compounds read low 1.01 | locus YBR231C, strain swc5, active compounds read low 1.03 | locus YBR279W, strain paf1, active compounds read low 1 | locus YCL011C, strain gbp2, active compounds read low 0.987 | locus YCL016C, strain dcc1, active compounds read low 0.99 | locus YCL029C, strain bik1, active compounds read low 1.01 | locus YCL069W, strain vba3, active compounds read low 1.01 | locus YCR088W, strain abp1, active compounds read low 1 | locus YDL005C, strain med2, active compounds read low 0.998 | locus YDL035C, strain GPR1, active compounds read low 1 | locus YDL040C, strain nat1, active compounds read low 1.01 | locus YDL074C, strain BRE1, active compounds read low 1.04 | locus YDL101C, strain DUN1, active compounds read low 1.01 | locus YDL134C, strain PPH21, active compounds read low 1 | locus YDL185W, strain tfp1, active compounds read low 1.03 | locus YDL192W, strain arf1, active compounds read low 1.03 | locus YDR001C, strain nth1, active compounds read low 0.996 | locus YDR069C, strain doa4, active compounds read low 1.02 | locus YDR101C, strain arx1, active compounds read low 0.992 | locus YDR137W, strain rgp1, active compounds read low 0.949 | locus YDR150W, strain NUM1, active compounds read low 1.01 | locus YDR159W, strain sac3, active compounds read low 0.959 | locus YDR162C, strain NBP2, active compounds read low 1.01 | locus YDR195W, strain ref2 1.01 | locus YDR297W, strain sur2, active compounds read low 1.01 | locus YDR318W, strain mcm21, active compounds read low 1.02 | locus YDR334W, strain swr1, active compounds read low 1 | locus YDR335W, strain msn5, active compounds read low 1.01 | locus YDR363W, strain ESC2, active compounds read low 0.967 | locus YDR388W, active compounds read low 1.02 | locus YDR392W, strain spt3, active compounds read low 0.987 | locus YDR502C, strain sam2, active compounds read low 1.02 | locus YEL003W, strain gim4, active compounds read low 1.02 | locus YEL037C, strain rad23, active compounds read low 1.01 | locus YEL061C, strain CIN8 (second series), active compounds read low 1.01 | locus YEL061C, strain CIN8, active compounds read low 1.01 | locus YER002W, strain NOP16, active compounds read low 1.02 | locus YER015W, strain faa2, active compounds read low 1.02 | locus YER016W, strain bim1, active compounds read low 0.996 | locus YER110C, active compounds read low 1.02 | locus YER111C, strain swi4, active compounds read low 1 | locus YER155C, strain BEM2 (second series), active compounds read low 1.06 | locus YER155C, strain BEM2, active compounds read low 0.999 | locus YER167W, strain BCK2, active compounds read low 0.993 | locus YFR010W, strain ubp6, active compounds read low 1.03 | locus YGL078C, strain dbp3, active compounds read low 1.01 | locus YGL086W, strain mad1, active compounds read low 1 | locus YGL167C, strain pmr1, active compounds read low 1.03 | locus YGL173C, strain kem1, active compounds read low 1.01 | locus YGL227W, strain vid30, active compounds read low 1.01 | locus YGL240W, strain doc1, active compounds read low 1.03 | locus YGL248W, strain PDE1, active compounds read low 1.03 | locus YGL253W, strain hxk2, active compounds read low 1.01 | locus YGR078C, strain PAC10, active compounds read low 1.02 and 1.01 | locus YGR135W, strain pre9, active compounds read low 1.04 | locus YGR252W, strain gcn5, active compounds read low 1.05 | locus YHR013C, strain ard1, active compounds read low 1 | locus YHR027C, strain rpn1, active compounds read low 1.01 | locus YHR030C, strain SLT2, active compounds read low 1.01 and 0.999 | locus YHR079C, strain IRE1 (second series), active compounds read low 1.01 | locus YHR079C, strain IRE1, active compounds read low 0.999 | locus YHR094C, strain hxt1, active compounds read low 1.01 | locus YHR129C, strain ARP1, active compounds read low 1 | locus YHR142W, strain chs7, active compounds read low 1.01 | locus YHR200W, strain rpn10, active compounds read low 1.03 | locus YIL066C, strain RNR3, active compounds read low 1.01 | locus YIL073C, strain SPO22, active compounds read low 1.04 | locus YIL125W, strain kgd1, active compounds read low 1.01 | locus YIR030C, strain dcg1, active compounds read low 1.01 | locus YJL092W, strain hpr5, active compounds read low 1.02 | locus YJL095W, strain BCK1 (second series), active compounds read low 1.02 | locus YJL095W, strain BCK1, active compounds read low 1.04 and 0.983 | locus YJL115W, strain asf1, active compounds read low 1.01 | locus YJL129C, strain trk1, active compounds read low 1.02 | locus YJL134W, strain LCB3, active compounds read low 1.01 | locus YJL154C, strain vps35, active compounds read low 1.02 | locus YJL164C, strain tpk1, active compounds read low 1 | locus YJL166W, strain qcr8, active compounds read low 1.05 | locus YJL168C, strain set2, active compounds read low 1.02 | locus YJL187C, strain SWE1 (second series), active compounds read low 1.03 | locus YJL187C, strain SWE1, active compounds read low 1.02 | locus YJR043C, strain POL32, active compounds read low 0.999 | locus YJR066W, strain TOR1, active compounds read low 0.974 | locus YJR075W, strain HOC1, active compounds read low 1.03 | locus YKL009W, strain mrt4, active compounds read low 1.03 | locus YKL068W, active compounds read low 0.999 | locus YKL085W, strain MDH1 (second series), active compounds read low 1.03 | locus YKL085W, strain MDH1, active compounds read low 1.03 | locus YKL160W, strain elf1, active compounds read low 1.02 | locus YKR001C, strain vps1, active compounds read low 1 | locus YKR026C, strain gcn3, active compounds read low 0.993 | locus YKR091W, strain srl3, active compounds read low 1.02 | locus YLL001W, strain dnm1, active compounds read low 1.02 | locus YLL026W, active compounds read low 1 | locus YLL041C, strain sdh2, active compounds read low 1.01 | locus YLR027C, strain aat2, active compounds read low 1 | locus YLR039C, strain RIC1, active compounds read low 0.967 | locus YLR058C, strain SHM2, active compounds read low 1.02 | locus YLR102C, strain apc9, active compounds read low 1.01 | locus YLR113W, strain HOG1, active compounds read low 1 | locus YLR221C, strain rsa3, active compounds read low 1.02 | locus YLR258W, strain gsy2, active compounds read low 1.01 | locus YLR262C, strain YPT6 (second series), active compounds read low 0.964 | locus YLR262C, strain YPT6, active compounds read low 0.978 | locus YLR268W, strain sec22, active compounds read low 1.02 | locus YLR320W, strain mms22, active compounds read low 1 | locus YLR330W, strain CHS5, active compounds read low 1.01 | locus YLR342W, strain FKS1 (second series), active compounds read low 1.01 | locus YLR342W, strain FKS1, active compounds read low 1.02 | locus YLR357W, strain rsc2, active compounds read low 1.02 | locus YLR370C, strain arc18, active compounds read low 1.02 | locus YLR371W, strain rom2, active compounds read low 1.01 | locus YLR384C, strain iki3, active compounds read low 1.01 | locus YLR418C, strain cdc73, active compounds read low 1.07 | locus YML016C, strain PPZ1, active compounds read low 1.01 | locus YML032C, strain rad52, active compounds read low 1.03 | locus YML120C, strain ndi1, active compounds read low 1 | locus YML124C, strain tub3, active compounds read low 1.02 | locus YMR058W, strain fet3, active compounds read low 1.01 | locus YMR078C, strain ctf18, active compounds read low 1.02 | locus YMR125W, strain sto1, active compounds read low 1.02 | locus YMR129W, active compounds read low 1.01 | locus YMR205C, strain PFK2, active compounds read low 1.02 | locus YMR223W, strain ubp8, active compounds read low 1.03 | locus YMR231W, strain pep5, active compounds read low 1.01 | locus YMR307W, strain GAS1, active compounds read low 1.06 | locus YNL067W, strain RPL9B, active compounds read low 1.03 | locus YNL071W, strain lat1, active compounds read low 1 | locus YNL153C, strain GIM3, active compounds read low 1.02 | locus YNL175C, strain NOP13, active compounds read low 0.997 | locus YNL183C, strain NPR1, active compounds read low 0.928 | locus YNL197C, strain WHI3, active compounds read low 0.994 | locus YNL209W, strain ssb2, active compounds read low 1 | locus YNL224C, strain SQS1, active compounds read low 0.99 | locus YNL233W, strain BNI4, active compounds read low 1.02 | locus YNL248C, strain rpa49, active compounds read low 0.952 | locus YNL250W, strain rad50, active compounds read low 1.02 | locus YNL271C, strain bni1, active compounds read low 1.02 | locus YNL298W, strain CLA4, active compounds read low 1.02 | locus YNL307C, strain MCK1, active compounds read low 1.03 | locus YNL322C, strain KRE1 (second series), active compounds read low 1.01 | locus YNR049C, strain mso1, active compounds read low 1.01 | locus YNR052C, strain pop2, active compounds read low 1.01 | locus YOL012C, strain htz1 1.6 | locus YOL147C, strain pex11, active compounds read low 1.01 | locus YOR001W, strain rrp6, active compounds read low 1.03 | locus YOR061W, strain CKA2, active compounds read low 1.01 | locus YOR069W, strain VPS5, active compounds read low 1.01 | locus YOR070C, strain gyp1, active compounds read low 1 | locus YOR080W, strain dia2, active compounds read low 1.03 | locus YOR083W, strain WHI5 (second series), active compounds read low 0.976 | locus YOR083W, strain WHI5, active compounds read low 1.05 | locus YOR106W, strain vam3, active compounds read low 1.02 | locus YOR136W, strain idh2, active compounds read low 1.02 | locus YOR144C, strain elg1, active compounds read low 1.01 | locus YOR184W, strain ser1, active compounds read low 1.03 | locus YOR231W, strain MKK1, active compounds read low 1 | locus YOR265W, strain rbl2, active compounds read low 1 | locus YOR270C, strain vph1, active compounds read low 1.02 | locus YOR290C, strain snf2, active compounds read low 1 | locus YOR316C, strain cot1, active compounds read low 1.02 | locus YPL051W, strain arl3, active compounds read low 1.02 | locus YPL055C, strain LGE1, active compounds read low 1.04 and 1.01 | locus YPL078C, strain atp4, active compounds read low 1.03 | locus YPL106C, strain sse1, active compounds read low 0.989 | locus YPL240C, strain hsp82, active compounds read low 0.999 | locus YPL241C, strain CIN2, active compounds read low 1.01 | locus YPL256C, strain CLN2, active compounds read low 0.998 | locus YPR119W, strain clb2, active compounds read low 1.02 | locus YPR141C, strain kar3, active compounds read low 1.01 | locus YPR163C, strain tif3, active compounds read low 1.02 | locus YPR167C, strain met16, active compounds read low 1.01 | strain wtn01, active compounds read low 1.02
